A selection: hits, their analogues and other compounds. The true share with any hit is near 2.2%.
CHRM1 antagonist: human CHRM1 antagonism | P11229 | CHO-K1 hM1, Fluo-8 calcium fluorescence, ACh EC80 antagonist | inhibition, % at 3 µM | 360,000 compounds, 1.3% hits;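 active = percent inhibition above its own plate's cutoff, namely the mean of that plate's compound wells plus 3 SD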;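 note: peak over basal fluorescence ratio during 140 s after agonist addition; 0% = ACh EC80 plus DMSO and 100% = DMSO alone without agonist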
CHRM4 antagonist: antagonists of human muscarinic M4 receptor (CHRM4). CHO-hM4 cells, ACh EC80, Fluo-8 calcium fluorescence. 360,000 compounds, 0.73% hits. inhibition, % at 3 µM. P08173;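 active = inhibition above its plate's cutoff, the mean inhibition of sample wells plus 3 SD, cut at about 27% in these data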;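 note: 0% = acetylcholine EC80 with DMSO and 100% = DMSO without agonist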
Target sequence (P08173 whole entry, looked up): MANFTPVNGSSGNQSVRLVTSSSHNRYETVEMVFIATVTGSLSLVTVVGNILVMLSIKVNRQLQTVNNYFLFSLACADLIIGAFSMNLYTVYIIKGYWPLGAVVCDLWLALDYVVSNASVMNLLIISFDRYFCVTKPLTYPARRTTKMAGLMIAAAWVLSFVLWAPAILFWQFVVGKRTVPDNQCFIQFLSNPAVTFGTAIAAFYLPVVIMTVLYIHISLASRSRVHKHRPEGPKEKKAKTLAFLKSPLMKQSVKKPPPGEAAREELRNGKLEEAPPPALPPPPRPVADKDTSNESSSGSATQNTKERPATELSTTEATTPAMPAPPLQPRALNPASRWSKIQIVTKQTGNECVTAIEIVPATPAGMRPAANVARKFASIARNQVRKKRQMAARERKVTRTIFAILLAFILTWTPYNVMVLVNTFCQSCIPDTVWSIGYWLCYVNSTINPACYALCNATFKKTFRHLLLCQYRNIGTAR
CHRM4 PAM: CHRM4 positive allosteric modulation | P08173 | CHO-K1 hM4/Gqi5, Fluo-8 calcium fluorescence, ACh EC20; 0% = ACh EC20, 100% = maximal ACh | activation, % at 3 µM | 360,000 compounds, 0.4% hits | AID 624126;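 active = activation above its plate's cutoff, the mean activation of sample wells plus 3 SD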
CHRM1 PAM: positive allosteric modulators of human M1 muscarinic receptor; 360,000 compounds, 0.088% hits; P11229; activation, % at 3 µM; CHO-K1 hM1, Fluo-8 calcium fluorescence, ACh EC20; 0% = ACh EC20, 100% = maximal ACh; in the data active = activation above about 19%, passing the limit was not always enough
CHRM1 agonist: agonists of human M1 muscarinic receptor; P11229; CHO-K1 hM1, Fluo-8 calcium fluorescence, agonist mode; 0% DMSO, 100% acetylcholine EC100; activation, % at 3 µM; 360,000 compounds, 0.33% hits; AID 588814;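 active = activation above the run's mean compound activation plus 3 SD, cut at about 16% in these data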;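 note: peak over basal fluorescence ratio within a 140 s kinetic read after compound addition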
CHRM4 agonist: CHRM4 agonism in calcium assay. CHO-K1 hM4/Gqi5, Fluo-8 calcium fluorescence; vehicle 0%, full acetylcholine response 100%. activation, % at 3 µM. AID 624127. 360,000 compounds, 0.14% hits. P08173;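 active = activation above the run mean over all test wells plus 3 SD, cut at about 32% in these data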;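 note: peak over basal fluorescence ratio per well then scaled between controls; 0% = DMSO wells and 100% = acetylcholine at EC100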
* = called active by the depositor; . = not tested or not shown; ! = not active in a repeat.

SMILES	CHRM1 antagonist	CHRM4 antagonist	CHRM4 PAM	CHRM1 PAM	CHRM1 agonist	CHRM4 agonist
Cc1cc(Cl)ccc1NC(=O)COC(=O)c1nc2nccc(C)n2n1	-1	2	-7	3	-3	1
Cc1cc(NC(=O)c2cnn3c(C(F)(F)F)cc(-c4ccccc4)nc23)no1	33*	10	-1	-17	-10	4
NS(=O)(=O)c1ccc(NC(=O)COC(=O)CSCc2ccc(F)cc2)cc1	3	8	-4	2	-3	3
Nc1c(C(=O)N2CCOCC2)sc2nc3c(cc12)CCCC3	-8	4	-3	7	-3	2
COc1ccc(CCN(C)C(=O)CN2C(=O)NC3(CCCc4ccccc43)C2=O)cc1OC (stereo not given)	-6	-29	27*	4	-2	2
c1ccc(CNc2nc(-c3ccccn3)nc3ccccc23)cc1	8	-7	10	-3	-1	9
CN(C)S(=O)(=O)c1ccccc1C#N	-12	4	-5	7	-1	2
CCC(=O)NCCc1nc2cc(NC(=O)c3ccccc3Cl)ccc2n1C	-24	-6	8	30*	3	2
CC(=O)C(C(C)=O)c1cc(NS(=O)(=O)c2ccccc2)ccc1NS(=O)(=O)c1ccccc1	-4	10	1	3	9	14
O=C(NC1CCCC1)C1CC(=O)N(c2ccccc2)C1 (stereo not given)	-14	6	-2	9	-1	0
O=C(NCc1ccccn1)c1ccc(=O)oc1	9	10	31*	1	-1	1
CCCOc1ccc(C(=O)N2CCCC2C(=O)O)cc1 (stereo not given)	-24	-6	19*	28*	3	3
N#Cc1cccc(OCCCN2CCC(C(O)(c3ccccc3)c3ccccc3)CC2)c1	.	24	-14	.	.	11
Oc1c(N=Nc2ccccn2)ccc2ccccc12	10	35*	0	3	-5	1
C=C1CC(Cn2cc(Br)c(=O)[nH]c2=O)(c2ccc(-c3ccccc3)cc2)OC1=O (stereo not given)	-7	46*	-7	18	5	6
CCOC(=O)C1CCCN(CC(=O)Nc2cccc(C(C)=O)c2)C1 (stereo not given)	-3	2	-3	8	-3	0
CCOc1ccccc1-n1c(SCC(=O)NC(C)CC)nnc1-c1ccoc1C (stereo not given)	-25	-2	0	3	5	1
CC(C)(C)NC(=O)c1ccccc1-c1nc2ccccc2s1	-5	-10	8	5	18*	0
O=C(/C(N=Nc1cccc([N+](=O)[O-])c1)=C(/O)c1ccc(Br)cc1)C(F)(F)F	48*	37*	-16	-20	-1	17
CCSc1nnc(NC(=O)c2ccc(C)o2)s1	-6	7	13	4	-1	2
CC(c1ccccc1)C1OCC(C[N+]2(C)CCCCC2)O1 (stereo not given)	99*	45*	-24	-23	-6	0
O=C(/C=C/c1ccc(Cl)cc1)NCCCN1CCOCC1	4	2	-3	1	-4	1
CCCCC(c1nc2ccccc2[nH]1)n1c(=O)c(-c2ccccc2)nc2cc(C)c(C)cc21 (stereo not given)	-11	-2	21*	-4	-1	2
O=C(c1[nH]c(C(F)(F)F)nc1-c1ccccc1)N1CCN(c2ccccn2)CC1	-18	3	-2	-1	-3	0
COc1ccc(Nc2ncc(C(=O)N3CCC(C(N)=O)CC3)c3ccccc23)cc1	9	5	-6	0	0	0
SMILES	CHRM1 antagonist	CHRM4 antagonist	CHRM4 PAM	CHRM1 PAM	CHRM1 agonist	CHRM4 agonist
Cc1onc(-c2ccccc2)c1C(=O)Nc1nnc(N(C)Cc2ccccc2)s1	-8	-11	18*	4	-2	5
O=C(Nc1ccc(N2CCN(c3ncccc3C(F)(F)F)CC2)nc1)c1cccs1	46*	27*	-51	-22	1	18
CCOC(=O)C1CCCN(C2CCN(Cc3nc(Cc4ccccc4)no3)CC2)C1 (stereo not given)	19	3	-10	-8	17*	1
Cn1nc(C(=O)Nc2cccc(C(F)(F)F)c2)c2ccccc2c1=O	-3	13	31*	11	-3	-3
CSc1ccc(CN2CCC(C)(Oc3cccc(C#N)c3)C2)cc1 (stereo not given)	36*	-8	-10	-29	-9	0
Nc1cccc2cc(-c3ccccc3)oc12	8	-16	25*	-1	-2	1
COc1ccc(C)cc1NS(=O)(=O)c1ccc(NS(=O)(=O)c2ccc(NC(C)=O)cc2)cc1	-1	-2	22*	17	9	0
CS/C(=N/S(=O)(=O)c1ccc(C)cc1)c1ccccc1	-4	-7	24*	8	-3	2
Cc1cc(NC(=O)CCC(=O)N(CC(=O)NC2CCCC2)c2ccc3c(c2)OCCO3)no1	-2	-1	3	8	0	1
O=C1C(Cl)=C(N2CCN(Cc3ccccc3)CC2)C(=O)N1Cc1ccccc1	57*	2	-12	-25	-7	1
C=CC[N+]1(CC#Cc2ccccc2)CCCC1	12	7	7	-16	-14	1
CCOc1ccc(N(CC(=O)NCc2ccc(Cl)cc2)S(=O)(=O)c2ccccc2)cc1	-13	-6	6	7	-4	0
O=C(CNCc1ccccc1Cl)NCc1ccco1	1	-5	10	2	-10	2
O=C(O)COc1ccc(Br)cc1CP(=O)(c1ccccc1)c1ccccc1	-14	-14	-2	6	-2	0
CC(C)CN1C2CCCC1CC(NC(=O)c1ccc([N+](=O)[O-])cc1)C2 (stereo not given)	-7	-10	5	-6	-10	0
Cc1ccc(OCC(=O)N(Cc2ccco2)C2CCS(=O)(=O)C2)cc1C (stereo not given)	1	-7	7	5	1	2
O=C1c2ccccc2C(Nc2ccc(F)c(Cl)c2)N1c1ccccn1 (stereo not given)	-4	2	-1	4	-4	0
CCOC(=O)c1ccc(NC(=S)NCc2ccc(F)cc2)cc1	23	10	-18	-12	5	20
COc1ccc(-c2csc(C(O)c3ccc(F)c(F)c3)n2)cc1 (stereo not given)	4	3	-7	-13	3	33*

Screening results: PubChem BioAssay, The Scripps Research Institute Molecular Screening Center
